# Paper PMC5540273 (PLoS ONE, 2017)
# System: PIK3CA
# Conditions: concentration: 1 μM, replicates: in singlicate; n = 1
# 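Further: KINOMEscan kinase panel screen.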
row,Compound,%Inh [%]
1,FC(F)(F)c1ccc(/C=C/c2cncnc2Nc2ccc3[nH]c(Cc4ccccc4)nc3c2)cc1 [GW709199],0
2,O=C(Nc1cccc(-c2nn3ccccc3c2-c2ccnc(Nc3cccc(F)c3)n2)c1)c1c(F)ccc(F)c1Cl [GSK357952],0
3,O=C(Nc1ccccc1F)NC1CCN(c2ccnc(Nc3ccc(F)cc3)n2)CC1 [GSK1379800],1
4,Cc1occc1-c1ncc(OC[C@@H](N)Cc2c[nH]c3ccccc23)cc1-c1ccc2[nH]nc(C)c2c1.O=C(O)C(F)(F)F [GSK682037],0
5,C[C@@H]1CC[C@@H](C(=O)Nc2ccccc2)CN1c1cc(-c2ccc3c(N)n[nH]c3c2)nc(N)n1 [GSK2286062],0
6,Cl.NC(=O)c1cccc(Nc2nccc(Nc3ccc(Oc4c(Cl)cccc4Cl)c(Cl)c3)n2)c1 [GW659009],0
7,Cc1ccc(C(=O)Nc2ccc(Nc3ccnc4cc(-c5nccs5)ccc34)cc2O)cc1.Cl [GW494702],0
8,CNC(=O)c1ccccc1Nc1nc(Nc2ccc(N3CCOCC3)cc2)ncc1Cl.Cl [GSK1576028],15
9,COc1cc(Nc2nccc(-c3c(-c4cccc(NC(=O)c5c(F)cccc5F)c4)nn4ccccc34)n2)cc(OC)c1OC [GSK323521],4
10,Nc1ncnc2c1nc(-c1ccccc1)n2-c1ccccc1 [SKF-97293],16
11,Fc1ccc(-c2ncn(C3CCNCC3)c2-c2ccnc(Oc3ccc(-c4ccccc4)cc3)n2)cc1 [SB-245391],40
12,Cl.Cl.NCC(NCc1ccc(-c2ccnc3[nH]ccc23)s1)c1ccccc1 (stereo not shown) [GSK1321565],0
13,CC(=O)N1CCN(c2ccc(Nc3nccc(-c4sc(C(C)C)nc4-c4cccc(NS(=O)(=O)c5cccc(Cl)c5)c4)n3)cn2)CC1 [GSK1660437],0
14,COc1ccc(Nc2nccc(N3CCC(NC(=O)Nc4cccc(OC)c4)C3)n2)cc1 (stereo not shown) [GSK1379742],0
15,Cl.Cl.NCC(NC(=O)c1cc(-c2ccccc2)c(-c2ccnc3[nH]ccc23)s1)c1ccccc1 (stereo not shown) [GSK1321561],0
16,O=C(Nc1n[nH]c2cc(-c3ccoc3)ccc12)C1CC1 [SB-738481],0
17,Cl.c1ccc(-c2ccc3c(Nc4ccc5[nH]ccc5c4)ccnc3c2)nc1 [GW440138],0
18,COc1cc(Nc2nccc(-c3c(-c4cccc(NC(=O)c5c(F)cccc5F)c4)nn4ncccc34)n2)cc(OC)c1OC [GSK327238],2
19,CCCCc1nn2ncccc2c1-c1ccnc(Nc2ccc(N3CCN(C)CC3)cc2)n1 [GW684941],0

row,Compound,%Inh [%]
1,Nc1ncc(-c2ccc3nccc(-c4ccncc4)c3c2)cc1S(=O)(=O)N1CCOCC1 [GSK1627798],100
2,Cc1ccc(S(=O)(=O)Nc2ccc(Nc3nccc(Nc4cccc5[nH]ncc45)n3)cc2)cc1 [GSK581271],0
3,COc1ccc(Nc2nccc(NCCNC(=O)c3cc4ccccc4s3)n2)cc1 [GSK1379896],0
4,NCCCC(NC(=O)c1cc(Br)c(-c2ccnc3[nH]ccc23)s1)c1ccccc1.O=C(O)C(F)(F)F.O=C(O)C(F)(F)F (stereo not shown) [GSK1287544],0
5,CC(C)c1nc(-c2cccc(NS(=O)(=O)c3c(F)cccc3F)c2F)c(-c2ccnc(Nc3ccc(N4CCOCC4)nc3)n2)s1 [GSK2008607],6
6,O=C(NC1CCN(c2ccnc(Nc3ccc(F)cc3)n2)C1)c1cc2ccccc2s1 (stereo not shown) [GSK1379716],0
7,Nc1ncc(-c2cccnc2)c2scc(-c3ccc4c(c3)CCN4C(=O)Cc3ccccc3)c12 [GSK683281],0
8,CC(C)(C)c1ccc2nccc(Nc3cccc(O)c3)c2c1 [GW856795],0
9,COc1cccc(C2=C(Nc3ccc(Cl)c(C(=O)O)c3)C(=O)NC2=O)c1 [SB-390769],10
10,Cc1ccc(F)c(C(=O)Nc2cccc(-c3nn4ccccc4c3-c3ccnc(Nc4cccc(F)c4)n3)c2)c1F [GSK361061],0
11,O=C(Nc1n[nH]c2nc(-c3ccc(O)cc3)ccc12)C1CC1 [SB-710363],0
12,c1ccc(-c2n[nH]cc2Nc2ccnc3ccccc23)nc1 [GW694077],0
13,CCn1c(-c2nonc2N)nc2c(C#CC(C)(C)O)ncc(OCCCCN)c21.O=C(O)C(F)(F)F.O=C(O)C(F)(F)F [GSK507274],0
14,O=C(Nc1cccc(-c2nn3ccccc3c2-c2ccnc(Nc3cccc(C(F)(F)F)c3)n2)c1)c1c(F)cccc1F [GSK292658],0
15,Nc1n[nH]c2cnc(-c3ccccc3)cc12 [SB-642124],0
16,CN(c1ccc(NC(=O)Nc2cc(C(F)(F)F)ccc2F)cc1)c1ccnc(Nc2ccc(S(N)(=O)=O)cc2)n1 [GW809893],3
17,Clc1ccc(-c2nn3ncccc3c2-c2ccnc(Nc3ccc4c(c3)OCCO4)n2)cc1 [GW829116],0
18,Cn1cc(-c2[nH]c3cc(NC(=O)[C@H](N)C4CCCCC4)cc4c3c2C=NNC4=O)cn1,0
